# Assay results: PubChem BioAssay (NCATS)
# A number with no mark means an inactive call. Inconclusive results are not listed. A call without a number means that no potency is given here. Activity calls are given as the source filed them. Unless noted, calls come from the whole dose curve; as a rule, active = well fitted curve in the direction sought with a large enough effect; inconclusive = small, poorly fitted or top-dose-only effect, or another doubt; inactive = no such curve, though single readings can be large; an effect the other way counts as inactive or inconclusive.
# What was measured:
# [1] = Cell Viability - BJ (AID 421; calls by dose curve;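 note: potency is the fitted concentration of half-maximal effect; cells exposed to compound for 40 hours at 37 °C before readout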); details: BJ fibroblast viability, qHTS
# Method in brief: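 Quantitative HTS: ATP depletion in BJ cells after 40 hr compound exposure in complete culture medium, detected with CellTiter-Glo; AC50 from standard Hill fits.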
# [2] = Cell Viability - Hek293 (AID 427;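 active = compounds whose dose-response curve shows a full or clear partial loss of cell viability, called from curve shape rather than a numeric limit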;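 note: potency is the fitted concentration of half-maximal effect; cells exposed to compound for 40 hours at 37 °C before reading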); details: qHTS
# Method in brief: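 AC50 values derive from Hill-modelled concentration-response of ATP-based luminescence, normalized between DMSO-only and 100 uM tamoxifen controls. Cells were exposed in complete culture medium for 40 hr at 37 °C before detection.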
# [3] = Cell Viability - HepG2 (AID 433; calls by dose curve;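 note: potency is the fitted concentration of half-maximal effect; potency for ATP loss meaning cytotoxicity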); details: qHTS
# Method in brief: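 HepG2 cells, 1500 per well, treated 40 hr at 37 °C in complete medium; viability from intracellular ATP by CellTiter-Glo luminescence. Normalized to DMSO and 100 uM tamoxifen; AC50 from Hill fit of qHTS concentration-response.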
# [4] = Cell Viability - MRC5 (AID 434; calls by dose curve;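 note: potency is the fitted concentration of half-maximal effect; potency reflects cytotoxicity seen as loss of intracellular ATP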); details: MRC5 lung fibroblast viability, qHTS
# Method in brief: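 qHTS cytotoxicity in human lung fibroblast MRC5 cells; 40 hr treatment, 37 °C; cellular ATP by luciferase luminescence; DMSO = 0%, 100 uM tamoxifen = 100% inhibition; Hill-fit AC50.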
# [5] = Cell Viability - N2a (AID 540); details: N2a mouse neuroblastoma cell viability; at 92.2 µM (top of the series); note: nearly all actives have a fitted effect of over 45% in size
# Method in brief: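 First, 1500 N2a cells per well incubate 5 hr at 37 °C; next, compounds are added and incubated 40 hr at 37 °C; finally CellTiter-Glo is added and luminescence read after 20 min, with AC50 derived by Hill modeling.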
# [6] = Cell Viability - Renal Proximal Tubule (AID 545); note: nearly all actives have a fitted effect of over 40% in size
# Method in brief: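 Rat renal proximal tubule primary cells, 1000/well, exposed to compounds for 40 hr at 37 °C in complete medium; cellular ATP read by CellTiter-Glo luminescence. AC50 from concentration-response fitted with standard Hill equation.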
# [7] = Cell Viability - Mesenchymal (AID 546);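 note: cells exposed to compound for 40 hours before reading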
# Method in brief: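 AC50 values reflect the drop in intracellular ATP in a human kidney mesenchymal line derived from normal glomeruli. Treatment lasts 40 hr at 37 °C in complete medium, and the signal comes from CellTiter-Glo luminescence.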
# [8] = Cellular Toxicity (caspase-3) HepG2 (AID 654);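 note: cells exposed to compound for 16 hours before reading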
# Method in brief: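 qHTS, HepG2, 1500 cells/well, complete medium; cpd 16 h 37 °C; Caspase-Glo 3/7, 20 min RT; lum. Norm: DMSO vs 100 uM tamoxifen; AC50 Hill fit.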
# [9] = Cellular Toxicity (caspase-3) HUV-EC-C (AID 656)
# Method in brief: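 HUV-EC-C cells (1000/well) in complete medium, compound-treated 16 h at 37 °C; caspase-3/7 activity read by Caspase-Glo 3/7 luminescence. Normalized to DMSO (basal) and 100 uM tamoxifen (100%); AC50 from Hill-equation concentration-response fits.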
# [10] = Cellular Toxicity (caspase-3) SHSY5Y (AID 657)
# Method in brief: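 SH-SY5Y human neuroblastoma cells, 1500/well, exposed to compound for 16 hours at 37 °C in complete medium. Caspase-3/7 activity read by Caspase-Glo luminescence after 1 hr at room temperature, normalized to DMSO and 10 uM staurosporine; AC50 from Hill fit.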
# [11] = Cellular Toxicity (caspase-3) BJ (AID 658)
# Method in brief: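 Readout: Caspase-Glo 3/7 luminescence increase in BJ cells after 16 hr treatment at 37 °C. Staurosporine and tamoxifen served as positive controls; AC50 values came from Hill modelling of data normalized to DMSO and 10 uM staurosporine.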
# [12] = Cellular Toxicity (caspase-3) MRC-5 (AID 659)
# Method in brief: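 Concentration-dependent caspase 3/7 activation is measured in human normal lung fibroblasts (MRC-5) following 16-hour treatment. AC50 values come from standard Hill-equation modeling of luminescence normalized to DMSO and 10 uM staurosporine.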
# [13] = Cellular Toxicity (caspase-3) Mesangial (AID 660);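 note: cells exposed to compound for 16 h before the caspase read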
# Method in brief: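 Concentration-response qHTS: compound-induced rise in caspase 3/7 luminescence in human mesangial cells after 16 h, normalized to DMSO and 100 uM tamoxifen controls.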
# [14] = Cellular Toxicity (caspase-3) SK-N-SH (AID 661)
# Method in brief: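 Caspase 3/7 activation is measured as a luminescence increase from aminoluciferin released by substrate cleavage in SK-N-SH cells after 16 hr compound treatment; values are AC50 from concentration-response curves.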
# [15] = Cellular Toxicity (caspase-3) H-4-II-E (AID 663)
# Method in brief: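 Apoptosis induction is scored as increased luminescence from caspase 3/7 substrate cleavage in rat hepatoma H-4-II-E cells exposed to compound for 16 hr. Activity is scaled between DMSO and 100 uM tamoxifen.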
# [16] = Cellular Toxicity (caspase-3) Hek293 (AID 664);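 note: cells exposed to compound for 16 h at 37 °C before readout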
# Method in brief: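 Activation of caspase-3/7 is measured as increased luminescence from cleaved peptide-aminoluciferin substrate in HEK293 cells treated 16 hours at 37 °C. AC50 values come from Hill-equation fits of concentration-response data.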
# [17] = Cellular Toxicity (caspase-3) N2a (AID 665);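 note: compound exposure lasted 16 h at 37 °C before readout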
# Method in brief: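 Plated mouse neuroblastoma N2a cells received titrated compounds for 16 h in complete medium. Caspase activity was then detected with a peptide-aminoluciferin luminescent reagent.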
# [18] = Cellular Toxicity (caspase-3) NIH 3T3 (AID 666);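 note: caspase signal read after 16 h compound exposure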
# Method in brief: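 Concentration-response qHTS in NIH 3T3 mouse fibroblasts scores caspase-3/7 activation as rising luminescence after 16 hr compound exposure. Signals are scaled between DMSO-only and 100 uM tamoxifen.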
# [19] = Cellular Toxicity (caspase-3) Renal Proximal Tubule (AID 667);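 note: cells exposed to compound for 16 hours at 37 °C before detection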
# Method in brief: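 Freshly isolated primary rat kidney proximal tubule cells, 1000/well, treated 16 hr at 37 °C, then Caspase-Glo 3/7 luminescence after 1 hr. Normalized to DMSO and 10 uM staurosporine; AC50 from Hill fit.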
# [20] = biological target: Cytochrome P450 3A4 (Homo sapiens) (UniProt P08684); assay: qHTS Assay for Inhibitors and Substrates of Cytochrome P450 3A4 (AID 884); note: potency is the fitted concentration of half-maximal effect; nearly all actives have a fitted effect of over 50% in size
# Sequence of Cytochrome P450 3A4 (Homo sapiens) (P08684 whole entry, looked up): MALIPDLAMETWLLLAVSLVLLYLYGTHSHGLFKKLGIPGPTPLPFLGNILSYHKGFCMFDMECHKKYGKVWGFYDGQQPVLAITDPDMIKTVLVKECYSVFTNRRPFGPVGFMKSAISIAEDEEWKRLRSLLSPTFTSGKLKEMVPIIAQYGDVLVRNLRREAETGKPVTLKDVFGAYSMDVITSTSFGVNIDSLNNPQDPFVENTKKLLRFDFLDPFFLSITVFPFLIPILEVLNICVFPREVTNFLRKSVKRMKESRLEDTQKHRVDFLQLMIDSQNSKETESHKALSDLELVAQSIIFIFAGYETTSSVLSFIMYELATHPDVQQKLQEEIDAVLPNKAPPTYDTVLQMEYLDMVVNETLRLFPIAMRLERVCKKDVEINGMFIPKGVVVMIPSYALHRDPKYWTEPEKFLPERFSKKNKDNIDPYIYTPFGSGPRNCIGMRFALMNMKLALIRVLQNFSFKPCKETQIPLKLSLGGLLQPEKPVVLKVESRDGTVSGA
# Method in brief: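 20 nM human CYP3A4 with 25 uM Luciferin-PPXE (at KM) in 200 mM KPO4, preincubated 10 min with compound; NADPH regeneration started a 60 min RT reaction. Luciferin detected by luminescence, normalized to 57 uM ketoconazole as full inhibition.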
# [21] = biological target: Cytochrome P450 3A4 (Homo sapiens) (UniProt P08684); assay: qHTS Assay for Activators of Cytochrome P450 3A4 (AID 885); note: nearly all actives have a fitted effect of over 65% in size
# Method in brief: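 Quantitative HTS format: compounds preincubated with 20nM human CYP3A4 and Luciferin-PPXE substrate at KM, reaction started by NADPH regeneration, stopped after 60 min, luciferase luminescence read 20 min later.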
# [22] = MultiTox-Fluor Cytotoxicity Assay - LYMP1-001 - Dead Cells (AID 946)
# Method in brief: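 In this qHTS, 15 uM tetraoctylammonium bromide defined 100% and DMSO defined basal activity. Lymphoblastoid cells (LYMP1-001, 2500 per well) received compound for 16 hr at 37 C before a fluorogenic dead-cell substrate readout at 485/520 nm.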
# [23] = MultiTox-Fluor Cytotoxicity Assay - LYMP1-001 - Live Cells (AID 947)
# [24] = Cell Viability - LYMP1-002 - Assay at 16 hr (AID 948)
# Method in brief: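 LYMP1-002 human lymphoblastoid cells, 2500/well, were treated with compounds for 16 hr at 37 C in complete medium. Viability was read as intracellular ATP by CellTiter-Glo luminescence, and AC50 was derived from a Hill fit to concentration-response data.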
# [25] = MultiTox-Fluor Cytotoxicity Assay - LYMP1-002 - Live Cells (AID 955)
# Method in brief: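 Cytotoxicity in the human lymphoblastoid line LYMP1-002 is measured as loss of live-cell protease activity after 16 h treatment in complete culture medium. AC50 is derived from Hill-equation fits of qHTS concentration-response data.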
# [26] = MultiTox-Fluor Cytotoxicity Assay - LYMP1-002 - Dead Cells (AID 960); note: nearly all actives have a fitted effect of over 60% in size
# Method in brief: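 Acute cytotoxicity in a human lymphoblastoid line is scored as rising dead-cell protease signal after 16 hr exposure at 37 C, measured fluorometrically (485/520).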
# [27] = MultiTox-Fluor Cytotoxicity Assay - LYMP1-003 - Live Cells (AID 962);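 note: cytotoxic hits lower the live-cell protease signal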
# Method in brief: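 Cells plated at 2500 per well and incubated 5 hr; compounds added and incubated 16 hr at 37 C; MultiTox-Fluor reagent added for 60 min at room temperature; fluorescence of liberated AFC measured at 405/510 nm.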
# [28] = Cell Viability - LYMP1-003 - Assay at 24 hr (AID 963)
# Method in brief: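 Acute toxicity in LYMP1-003 lymphoblastoid cells: 24 hr compound treatment at 37 C, ATP measured with CellTiter-Glo after 30 min at room temperature. AC50 derived by fitting the Hill equation to qHTS titrations.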
# [29] = Cell Viability - LYMP2-003 (AID 965);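 note: cells exposed to compounds for 24 h before reading; nearly all actives have a fitted effect of over 50% in size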
# Method in brief: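 Human lymphoblastoid LYMP2-003 cells, 2500/well, exposed to compounds for 24 h at 37 C in complete medium. Viability read as intracellular ATP by CellTiter-Glo luminescence; AC50 from Hill-equation fits of qHTS concentration-response data.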
# [30] = Cell Viability - LYMP2-004 (AID 966); note: nearly all actives have a fitted effect of over 65% in size
# Method in brief: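 Acute toxicity is scored as a concentration-dependent drop in intracellular ATP, quantified by luciferase luminescence, in human lymphoblastoid cells exposed to compound for 24 hr. AC50 derives from Hill-equation modelling.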
# [31] = Cell Viability - LYMP2-005 (AID 967)
# Method in brief: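 Human lymphoblastoid LYMP2-005 cells, 2,500 per well in complete medium, rested 5 h at 37C then compound-treated 24 h at 37C. Intracellular ATP read by CellTiter-Glo luminescence after 30 min at room temperature; AC50 from Hill-equation fits of concentration-response data.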
# [32] = Cell Viability - LYMP2-009 (AID 968); note: nearly all actives have a fitted effect of over 55% in size
# [33] = Cell Viability - LYMP2-011 (AID 969); note: nearly all actives have a fitted effect of over 60% in size
# Method in brief: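 Acute toxicity is scored as a concentration-dependent drop in intracellular ATP of a human lymphoblastoid line after 24 hr treatment. Values are AC50s modeled with the Hill equation.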
# [34] = Cell Viability - LYMP2-013 (AID 970); note: nearly all actives have a fitted effect of over 55% in size
# Method in brief: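 Acute toxicity was measured in human lymphoblastoid cells (2500/well) exposed to compound titrations for 24 hr, with ATP luminescence (CellTiter-Glo) as read-out and AC50 fitted by Hill equation.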
structure (smiles),measurement,setting,value
COC1=CC(=O)OC(CCc2ccc3c(c2)OCO3)C1 (centres undefined),Potency,[1],> 92 µM
same,Potency,[2],> 92 µM
same,Potency,[3],> 92 µM
same,Potency,[4],> 92 µM
same,"activity change, negative = cytotoxicity",[5],-20.1%
same,outcome,[6],inactive
same,outcome,[7],inactive
same,outcome,[8],inactive
same,outcome,[9],inactive
same,outcome,[10],inactive
same,outcome,[11],inactive
same,outcome,[12],inactive
same,outcome,[13],inactive
same,outcome,[14],inactive
same,outcome,[15],inactive
same,outcome,[16],inactive
same,outcome,[17],inactive
same,outcome,[18],inactive
same,outcome,[19],inactive
same,Potency,[20],2 µM (active)
same,Potency,[21],inactive
same,Potency,[22],inactive
same,outcome,[23],inactive
same,outcome,[24],inactive
same,outcome,[25],inactive
same,Potency,[26],inactive
same,outcome,[27],inactive
same,outcome,[28],inactive
same,outcome,[29],inactive
same,outcome,[30],inactive
same,outcome,[31],inactive
same,outcome,[32],inactive
same,outcome,[33],inactive
same,outcome,[34],inactive
